# Measured values: PubChem BioAssay AID1159506 (National Center for Advancing Translational Sciences (NCATS), 2015)
# Whole data set: some 59,000 sequences, median the read-out near -0.00055, cut for the lowest 2% near -2. The entries come from a sample that favours the lowest values as a whole.
# Experiment: Identification of proteins required for the processing of the EWS-FLI1 nascent transcript;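 note: robust z of luciferase light less the median z of siRNAs with the same seed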
# Conditions: TC32 Ewing sarcoma NR0B1-luc vs CMV-luc (EWS-FLI1 target promoter against control promoter), 48 h; screened at 20 nM (by protocol)
# How it was run: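 Parallel TC32-NR0B1-luc and TC32-CMV-luc reverse transfections with 20 nM siRNA in RPMI-1640/10% FBS, luciferase measured 48 h later. Seed-adjusted z-scores from normalized, z-score-MAD transformed data; AllStars negative and siGL4 controls on each plate.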
row,Sequence,seed-corrected z-score
1,UAUAGAUGCGAAUCCUUUC against C17orf97,-0.421
2,UUUGGUUUGGAAAAGGUAC against KMT5A,0.072
3,UGAACUCCUUCAAUCCUGC against AHSP,0.888
4,UUGGGUUCUACAAGCUUCC against SDE2,-0.135
5,UGAUGUAAAAUCAAAGGUU against KRT6C,0.491
6,AAAGGAUCUCUCUGUAUUU against SNTN,1.99
7,UAAAUUUGCCCUGCUCUUG against OR2B11,0.408
8,UUUCAUAGUAAUCGUAGAC against LOC728715,0.493
9,UCUGAUGUAAUUUCCAGUU against AARD,0.424
10,AAUGGUAGUAGCGGAAUCG against SLC12A6,-1.16
11,UCUGGUUCUUGUUGGGUAG against ECEL1,-2.81
12,AUACGAUAAGCAGAGGAGG against GLT8D1,-0.112
13,UGAGAUGAACUGAUCUUGC against OR10W1,0.324
14,UAGCAUACUAUUGUCCUGC against MRPL42,0.102
15,UAUGUGACGAGGGUCAUGC against THBS1,-2.07
16,UUUCUUACCAUAGUUGUCC against TCF7L1,0.0239
17,UUGGUUAACUGGUCAAUCC against SLC40A1,-0.655
18,AACACUUACGCAGUUCUUG against MTCP1,0.193
19,UCUAGGCUCAGGAAGUUCU against AP5S1,-1.09
20,UUCCAUGUAAAACAAUUUC against PDE4D,0.777
21,AAUUUCUCCAGAAUCUAUG against TENM4,-2.16
22,UGUUUUUGAAGUUAGAUCU against LOC728999,1.08
23,UUACUUUUAGUUCAUACAG against SOX1,-0.0466

row,Sequence,seed-corrected z-score
1,AAUAGAUUCAACAAGGGUG against BCL10,1.13
2,UUAAUCUUCAUCGUAAUAG against ZPLD1,-0.649
3,UACCCAUAUAUUUAAAGCC against PQLC3,0.395
4,UCAAUUACACCCUCAUUUG against SRSF6,-2.18
5,UAGCCUAUGGUACAAGUUC against ERVFRD-1,0.353
6,UUCCGUUGAUUCUUUCUCC against KAT5,-1.63
7,AAUGGACCUAGAUUUCAGG against C16orf59,1.27
8,UACAAGUCAAGCUCUCACA against LOC727799,-0.236
9,AUCCUCACCAUGGACAACG against CELA3A,-0.518
10,UGGUUAUUAAUGGUGCACC against ELF2,-2.8
11,UUCUCGUGCACUGUCAAAG against SMU1,-3.77
12,UGUUGUAGCACUUGGCUUU against IFITM5,-3.59
13,UAGGAACCAGAAAUAAUCC against ATP8A2,-0.455
14,UAACGUAUAGCUACAACUC against MED23,0.49
15,UUGGAAUACAUUGCCGUUC against SSR1,-0.807
16,UAAGCGAUCCAUAUCAAAC against PROX1,0.491
17,UUCGGUAUCGUCUGUAUCC against USP8,-1.37
18,UUAUGUUUUCCUACUCCAC against TCEAL1,-2.4
19,AAUUGUCCAACAUCAACGA against METTL2A,-1.52
20,UUUUCUGCAGCUUUAAGGG against IL17C,1.34
21,UAGGUCAUAACAGAAUGCU against FLNC,-0.156
22,ACCAGUAUAACCCAGAGUC against FCGR1A,0.036
23,UAACCUCUGGGUCACAUGC against ACIN1,0.0177

row,Sequence,seed-corrected z-score
1,UUUAGAUCUAGAAUUACAC against SPESP1,-0.539
2,UAUGAUACACUGGUAGGGU against ZNF684,-2.38
3,AUGGUGACAAUUGAACUCC against IGF1R,-1.36
4,UUCAGUUGUGAUAAGUUGC against TLR6,-0.0452
5,UAAAUUUGUCGAGUUGCUC against CFAP99,0.485
6,UCCCUUCACAAAGAAAGAG against TLDC2,0.201
7,UUUGUUAGGAGCUUGUAGG against C1GALT1C1,1.55
8,UUGUAGACGAGCUGGAUGC against ADAMTSL5,-0.759
9,UUACUGGAGACCAAUCUUC against FDFT1,-1.01
10,UCAUGAUCUGCGAAGUUGG against CCDC75P1,-2.24
11,UAUAUCAUCAAGCGUAACC against TCF20,-1.21
12,UGCGAAUCUGCUAGGAUGC against GLTSCR1L,0.0332
13,UCACUUAGCAGGCUCUCUG against DDIT4L,-0.677
14,AACGAAGCAAGCAUGGUCC against LARP6,-0.832
15,UUUCUUAUUGUUGCGGCAG against SNRPD2,-2.78
16,UCUGUUUCAUUUACUUUGC against PRSS44,0.238
17,UGACUUGGCACAGUAUAUC against FAM83A,-0.413
18,UCGAUGUACACUUUGAGGC against B3GNT8,0.222
19,UUCUCGUCGAGGUAGAUUU against ITM2C,0.584
20,UUGAUUUUCUCCUCCAUCC against JAKMIP1,-0.126
21,UUCUGUCCAAUUGUCGCUG against JTB,-0.0311
